A short description of assay [1]: qHTS of pediatric cancer cell lines to identify multiple opportunities for drug repurposing: Primary screen for A673 cells (AID 1347092). Also: nearly all actives have a fitted effect of over 45% in size. Also: potency is read from the fitted curve at half-maximal effect. An outline of the steps:
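Cells are plated, rested 5 h, dosed by pintool, incubated 48 h, then lysed with CellTiter-Glo and read by luminescence. DMSO is the neutral control; bortezomib at 2.3 uM final is the positive control.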
For orientation: In qHTS, concentration-response curves come from the screen itself.

Assay [2] is described as follows: qHTS of pediatric cancer cell lines to identify multiple opportunities for drug repurposing: Primary screen for SK-N-MC cells (AID 1347093). Also: potency is read from the fitted curve at half-maximal effect. The gist of the method:
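Metabolically active cells were quantified by ATP-dependent luminescence (CellTiter-Glo, 15 min at room temperature) following 48 h treatment. Cells had been plated at 500-1,000 per well and settled for 5 h beforehand.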

Assay [3] can be described thus: qHTS of pediatric cancer cell lines to identify multiple opportunities for drug repurposing: Primary screen for BT-37 cells (AID 1347094). Also: potency is read from the fitted curve at half-maximal effect. The gist of the method: (§1)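 Quantitative HTS format: each compound titrated (MIPE 11 points from 0.78 nM, NPC 8 points from 0.59 nM) onto cells plated 5 hours earlier. After 48 h at 37 degrees C, CellTiter-Glo luminescence was recorded.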

Assay [4] is described as follows: qHTS of pediatric cancer cell lines to identify multiple opportunities for drug repurposing: Primary screen for NB-EBc1 cells (AID 1347095). Also: potency is read from the fitted curve at half-maximal effect. The gist of the method: as §1
The nature of assay [5]: qHTS of pediatric cancer cell lines to identify multiple opportunities for drug repurposing: Primary screen for U-2 OS cells (AID 1347096). Also: nearly all actives have a fitted effect of over 50% in size. Also: potency is read from the fitted curve at half-maximal effect. An outline of the steps:
(§2)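 Cells (500-1,000/well) rested 5 h, then received compounds for 48 h; metabolically active cells were measured by CellTiter-Glo luminescence. Final concentrations spanned up to 46 µM (MIPE, 11-point) or 0.59 nM-46 µM (NPC, 8-point) in primary screens, 11-point in follow-ups.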

Assay [6] in a line: qHTS of pediatric cancer cell lines to identify multiple opportunities for drug repurposing: Primary screen for SK-N-SH cells (AID 1347098). Also: nearly all actives have a fitted effect of over 65% in size. Also: potency is read from the fitted curve at half-maximal effect. The gist of the method: as §2
Assay [7] is described as follows: qHTS of pediatric cancer cell lines to identify multiple opportunities for drug repurposing: Primary screen for NB1643 cells (AID 1347099). Also: nearly all actives have a fitted effect of over 50% in size. Also: potency is read from the fitted curve at half-maximal effect. The gist of the method: as §1
The nature of assay [8]: qHTS of pediatric cancer cell lines to identify multiple opportunities for drug repurposing: Primary screen for LAN-5 cells (AID 1347100). Also: potency is read from the fitted curve at half-maximal effect. The gist of the method:
as §2

Assay [9] in a line: qHTS of pediatric cancer cell lines to identify multiple opportunities for drug repurposing: Primary screen for OHS-50 cells (AID 1347103). Also: nearly all actives have a fitted effect of over 40% in size. Also: potency is read from the fitted curve at half-maximal effect. The gist of the method:
as §2

A short description of assay [10]: qHTS of pediatric cancer cell lines to identify multiple opportunities for drug repurposing: Primary screen for RD cells (AID 1347104). Also: nearly all actives have a fitted effect of over 55% in size. Also: potency is read from the fitted curve at half-maximal effect. The gist of the method: as §1
Assay [11] can be described thus: qHTS of pediatric cancer cell lines to identify multiple opportunities for drug repurposing: Primary screen for MG 63 (6-TG R) cells (AID 1347105). Also: nearly all actives have a fitted effect of over 50% in size. Also: potency is read from the fitted curve at half-maximal effect. The gist of the method:
as §1

Assay [12] in a line: qHTS of pediatric cancer cell lines to identify multiple opportunities for drug repurposing: Primary screen for Rh41 cells (AID 1347108). Also: nearly all actives have a fitted effect of over 70% in size. Also: potency is read from the fitted curve at half-maximal effect. An outline of the steps:
as §1

A short description of assay [13]: qHTS of pediatric cancer cell lines to identify multiple opportunities for drug repurposing: Primary screen for Saos-2 cells (AID 1347097). Also: nearly all actives have a fitted effect of over 40% in size. Also: potency is read from the fitted curve at half-maximal effect. An outline of the steps:
as §1

A short description of assay [14]: qHTS of pediatric cancer cell lines to identify multiple opportunities for drug repurposing: Primary screen for BT-12 cells (AID 1347101). Also: nearly all actives have a fitted effect of over 25% in size. Also: potency is read from the fitted curve at half-maximal effect. The gist of the method:
as §2

Assay [15] in a line: qHTS of pediatric cancer cell lines to identify multiple opportunities for drug repurposing: Primary screen for control Hh wild type fibroblast cells (AID 1347106).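 Also: series mostly up to about 46 µM; a drop in luminescence marks cytotoxicity and a rise apparent proliferation; nearly all actives have a fitted effect of over 55% in size.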 An outline of the steps: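 Viability after 48 h compound treatment at 37C, 500-1,000 cells/well, read as ATP luminescence with CellTiter-Glo. Primary screens used 11-point (MIPE, 0.78 nM-46 µM) or 8-point (NPC, 0.59 nM-46 µM) final concentrations; follow-up screens used 11-point dilutions.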

The nature of assay [16]: qHTS of pediatric cancer cell lines to identify multiple opportunities for drug repurposing: Primary screen for Rh30 cells (AID 1347107). Also: nearly all actives have a fitted effect of over 75% in size. Also: potency is read from the fitted curve at half-maximal effect. An outline of the steps:
as §2

Assay [17] can be described thus: qHTS of pediatric cancer cell lines to identify multiple opportunities for drug repurposing: Confirmatory screen for NB1643 cells (AID 1347109). Also: nearly all actives have a fitted effect of over 45% in size. Also: potency is read from the fitted curve at half-maximal effect. An outline of the steps:
as §2

Assay [18] in a line: qHTS of pediatric cancer cell lines to identify multiple opportunities for drug repurposing: Confirmatory screen for SK-N-MC cells (AID 1347111).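 Also: potency is read from the fitted curve at half-maximal effect; cells exposed to compound for 48 h before the readout; nearly all actives have a fitted effect of over 70% in size.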 An outline of the steps: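 Seed 500-1,000 cells/well; rest 5 h at 37 degrees C. Pin-transfer compounds, 11-point titration. Incubate 48 h. Add CellTiter-Glo, 15 min RT, read luminescence.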
A short description of assay [19]: qHTS of pediatric cancer cell lines to identify multiple opportunities for drug repurposing: Primary screen for Rh18 cells (AID 1347102). Also: nearly all actives have a fitted effect of over 65% in size. Also: potency is read from the fitted curve at half-maximal effect. The gist of the method:
as §2

Assay [20] can be described thus: qHTS of pediatric cancer cell lines to identify multiple opportunities for drug repurposing: Confirmatory screen for A673 cells (AID 1347110).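 Also: potency is read from the fitted curve at half-maximal effect; cells exposed to compound for 48 h before the viability read; nearly all actives have a fitted effect of over 65% in size.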 The gist of the method:
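Cells plated at 500-1,000/well were treated five hours later with multi-point dilutions up to 46 µM final. After two days, CellTiter-Glo was added and luminescence read.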

Structures are written as SMILES. Results filed as inconclusive are left out. A number with no mark means an inactive call. Active and inactive are the calls of the source. Calls follow the shape of the dose curve; as a rule, active = well fitted curve in the direction sought with a large enough effect; inconclusive = small, poorly fitted or top-dose-only effect, or another doubt; inactive = no such curve, though single readings can be large; an effect the other way counts as inactive or inconclusive.

For the compound `COc1ccc([C@@H]2CNC(=O)C2)cc1OC1CCCC1`, the Potency in assay [1] is 743 nM (active); in assay [2] it was 469 nM (active); in assay [3] it was 27300 nM (active); in [6], 3040 nM (active); in assay [7], 1320 nM (active); in assay [10], 3320 nM (active). Further, the values for the Potency in assay [11] and in assay [12] were 5900 nM (active) and 3720 nM (active), respectively. Also, the Potency result in assay [4], in assay [5], in [8] and in [9] was “inactive” in each case.

Take `Nc1nc2c(c(=O)[nH]1)N(C=O)[C@H](CNc1ccc(C(=O)N[C@@H](CCC(=O)O)C(=O)O)cc1)CN2`: the Potency was 7430 nM (active) in assay [1]; 9680 nM (active) in assay [3]; 10500 nM (active) in assay [8]; 10900 nM (active) in [14]; 27300 nM (active) in [9]; 10400 nM (active) in [18]. The Potency result in [2], in assay [4], in [5], in assay [13], in [6] and in assay [11] was “inactive” throughout. The Potency result in [15], in [16] and in assay [17] was “inactive” each time.

As to `CC(C=CC1=C(C)CCCC1(C)C)=CC=CC(C)=CC(=O)Nc1ccc(O)cc1`, the Potency in assay [1] is 2700 nM (active); in [2], 3820 nM (active); in [3], 17700 nM (active); in assay [4], 3400 nM (active); in [5], 42900 nM (active); in assay [13] it was 27000 nM (active). Also, the Potency in [6] is 55500 nM (active); in [7], 17100 nM (active); in assay [8], 3400 nM (active); in assay [19] it was 42900 nM (active); in [9] it was 17700 nM (active); in assay [10] it was 34000 nM (active). For the same compound, the Potency was 27000 nM (active) in assay [11]; 42900 nM (active) in assay [16]; 7620 nM (active) in assay [12]; 42700 nM (active) in assay [17]; 380 nM (active) in assay [20]; 2400 nM (active) in assay [18].

Consider `Cn1cc(C=CC(=O)c2cccc(F)c2)cc1C=CC(=O)NO`, for which the Potency in assay [1] was 9350 nM (active); in assay [2] it was 2960 nM (active); in [6] it was 24100 nM (active); in assay [7], 4690 nM (active). The Potency result in assay [3], in assay [4], in [5], in [14], in assay [19] and in [11] was “inactive” each time. Also, the Potency result in assay [15] and in assay [16] was “inactive” in each case.

In the case of `C[C@H]1O[C@H](O[C@H]2[C@H](O)[C@@H](O)[C@@H](O[C@H]3[C@H](O)[C@@H](O)C(O)O[C@H]3CO)O[C@H]2CO)[C@H](O)[C@@H](O)[C@H]1N[C@H]1C=C(CO)[C@@H](O)[C@H](O)[C@@H]1O` (stereo partly specified), the Potency in assay [1] was 187 nM (active); in [2] it was 33200 nM (active); in assay [3], 1720 nM (active); in assay [13] it was 2350 nM (active); in assay [8] it was 2350 nM (active); in [14] it was 2170 nM (active). Moreover, in assay [9], the Potency was 2170 nM (active). Further, the Potency entry in [4], in assay [5], in assay [6], in [19], in [10] and in assay [11] was “inactive” in each case. Further, the Potency result in assay [15], in assay [16] and in assay [12] was “inactive” throughout.

With `Nc1nc(=O)n([C@H]2CSC(CO)O2)cc1F` (stereo partly specified), the Potency result in [1], in assay [2], in assay [3], in assay [4], in assay [5] and in assay [13] was “inactive” in each case. The Potency result in assay [6], in assay [7], in assay [8], in assay [9], in [10] and in [11] was “inactive” in each case. The Potency result in assay [15], in assay [16] and in [12] was “inactive” throughout.

Consider `CO[C@@H]1[C@@H](O)[C@H](O)[C@@H](n2c3c(Cl)cccc3c3c4c(c5c6cccc(Cl)c6[nH]c5c32)C(=O)NC4=O)O[C@@H]1CO`, for which the Potency in [1] was 235 nM (active); in assay [2] it was 66.2 nM (active); in assay [3] it was 273 nM (active); in [4] it was 93.5 nM (active); in assay [5] it was 4690 nM (active); in assay [13], 296 nM (active). The Potency in [6] was 1210 nM (active); in [7] it was 418 nM (active); in assay [8], 118 nM (active); in assay [19], 2090 nM (active); in [9] it was 306 nM (active); in assay [10], 2640 nM (active). Moreover, the Potency was 2350 nM (active) in assay [12], 1850 nM (active) in [17], 827 nM (active) in assay [20] and 928 nM (active) in assay [18]. The Potency result in assay [15] is “inactive”.

As to `CN(N=O)C(=O)N[C@H]1C(O)OC(CO)[C@@H](O)[C@H]1O` (stereo partly specified), the Potency result in assay [1], in assay [2], in assay [3], in [4], in assay [5] and in assay [13] was “inactive” each time. In addition, the Potency result in assay [6], in [7], in assay [8], in [14], in assay [9] and in assay [10] was “inactive” throughout. The Potency result in assay [15] and in assay [16] was “inactive” in each case.

For the compound `COc1cccc2c1C(=O)c1c(O)c3c(c(O)c1C2=O)C[C@@](O)(C(=O)CO)C[C@@H]3O[C@H]1C[C@H](N)[C@H](OC2CCCCO2)[C@H](C)O1` (stereo partly specified), the Potency is 2350 nM (active) in assay [1]; 833 nM (active) in assay [2]; 1930 nM (active) in assay [3]; 296 nM (active) in assay [4]; 469 nM (active) in [8]; 2430 nM (active) in [14]. For the same compound, the Potency in [10] is 13200 nM (active); in assay [17] it was 1650 nM (active); in assay [20], 2610 nM (active); in assay [18], 737 nM (active). Moreover, the Potency entry in assay [5], in assay [13], in [6], in [19], in assay [15] and in [16] was “inactive” throughout.

For `NC(=O)Nc1cc(-c2ccc(CN3CCOCC3)cc2)sc1C(N)=O`, the Potency in [1] was 5900 nM (active); in [2] it was 105 nM (active); in [3], 21700 nM (active); in [4], 235 nM (active); in [5], 18700 nM (active); in [13], 2350 nM (active). Besides, the Potency in [6] was 1360 nM (active); in assay [7], 29.6 nM (active); in [8], 33.2 nM (active); in assay [9] it was 217 nM (active); in assay [10], 8330 nM (active); in assay [11], 11800 nM (active). The figures for the Potency in [17], in assay [20] and in assay [18] were 414 nM (active), 11700 nM (active) and 657 nM (active), respectively. In addition, the Potency entry in [15] was “inactive”.
